# Reference: PubChem BioAssay (NCI)
# “And” between values parts separate entries of the source, which are not always exact repeats. Equal values may be shown once. This is part of a sample that, as a whole, favours compounds with a hit. Of some 79,000 tested, about 15% had one in any assay. Values without a mark were called inactive. The source made the active and inactive calls. Rule as the data show it: active = growth inhibition above about 70%; inactive = the rest.
# Experiments:
# [1] = NCI Yeast Anticancer Drug Screen. Data for the wt1 strain (AID 149);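 also: 0% = growth of vehicle-treated wt1 cultures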; conditions: S. cerevisiae wt1 strain (SPY 50644) growth inhibition, active compounds read high
# In short: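 wt1 yeast, compound-treated; % growth inhibition vs vehicle control.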
# [2] = NCI Yeast Anticancer Drug Screen. Data for the mgt1 strain (AID 153); conditions: S. cerevisiae mgt1 mutant growth inhibition, active compounds read high
# In short: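 mgt1 yeast grown with test compound; read-out is growth inhibition versus vehicle-treated cultures.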
# [3] = NCI Yeast Anticancer Drug Screen. Data for the rad50 strain (AID 155);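 also: 0% = growth of vehicle-only cultures of the same strain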; conditions: S. cerevisiae rad50 strain growth inhibition, active compounds read high
# In short: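 Genetically altered yeast (DNA repair pathway); compound treatment; growth inhibition vs vehicle ctrl.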
# [4] = NCI Yeast Anticancer Drug Screen. Data for the mec2-1 strain (AID 157); conditions: S. cerevisiae mec2-1 strain, active compounds read high
# In short: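 Yeast mec2-1 mutant treated with compound. Readout: growth inhibition vs vehicle controls.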
# [5] = NCI Yeast Anticancer Drug Screen. Data for the rad14 strain (AID 159);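 also: 0% = growth of vehicle-treated control cultures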; conditions: S. cerevisiae rad14 strain growth inhibition, active compounds read high
# In short: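 Test compounds were applied to a repair-deficient yeast strain. Its growth was then compared with that of cultures given vehicle alone, and inhibition was expressed relative to those controls.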
# [6] = NCI Yeast Anticancer Drug Screen. Data for the sgs1 mgt1 strain (AID 161);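 also: 0% = growth of cultures given vehicle only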; conditions: S. cerevisiae sgs1 mgt1 strain, active compounds read high
# In short: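 Inhibition of yeast growth, normalised to vehicle-treated controls, is reported for a strain bearing genetic alterations in DNA damage repair.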
# [7] = NCI Yeast Anticancer Drug Screen. Data for the CLN2oe strain (AID 163);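 also: 0% = growth of vehicle-only control cultures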; conditions: S. cerevisiae CLN2oe strain, active compounds read high
# In short: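 Read-out: yeast growth inhibition, expressed relative to vehicle-only controls. The strain bears an engineered cell-cycle alteration.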
# [8] = NCI Yeast Anticancer Drug Screen. Data for the cln2 rad14 strain (AID 165);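 also: 0% = growth equal to vehicle treated cultures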; conditions: S. cerevisiae cln2 rad14 strain, active compounds read high
# In short: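 cln2 rad14 yeast strain; compound exposure; growth inhibition read vs vehicle controls.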
# [9] = NCI Yeast Anticancer Drug Screen. Data for the bub3 strain (AID 167); conditions: S. cerevisiae bub3 mutant strain, active compounds read high
# In short: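 Yeast carrying a defined mutation is treated with each compound, and growth is compared with that of vehicle-exposed cells to give inhibition.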
# [10] = NCI Yeast Anticancer Drug Screen. Data for the wt2 strain (AID 169);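 also: 0% = growth of vehicle-treated yeast cultures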; conditions: S. cerevisiae wt2 strain growth inhibition, active compounds read high
# In short: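 Read-out: growth inhibition versus vehicle-treated control cultures after compound exposure of the yeast strain.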
# [11] = NCI Yeast Anticancer Drug Screen. Data for the mlh1 strain (AID 171);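 also: 0% = growth of vehicle-treated control cultures of the same strain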; conditions: S. cerevisiae mlh1 strain growth inhibition, active compounds read high
# In short: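 Read-out: growth inhibition versus vehicle controls. Strain: engineered yeast with a defined DNA repair or cell cycle defect, compound-treated.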
# [12] = NCI Yeast Anticancer Drug Screen. Data for the sgs1 strain (AID 173);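 also: 0% = growth of vehicle-only control cultures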; conditions: S. cerevisiae sgs1 mutant, active compounds read high
# In short: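 Read-out: yeast growth inhibition relative to vehicle controls, following compound exposure of a strain with a defined DNA repair/cell cycle alteration.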
# [13] = NCI Yeast Anticancer Drug Screen. Data for the mlh1 rad18 strain (AID 175); conditions: S. cerevisiae mlh1 rad18 strain growth inhibition, active compounds read high
# In short: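 Yeast w/ defined DNA-repair lesions; compound exposure; growth vs vehicle controls → % inhibition.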
# [14] = NCI Yeast Anticancer Drug Screen. Data for the rad18 strain (AID 177); conditions: S. cerevisiae rad18 mutant growth inhibition, active compounds read high
# In short: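 Readout: growth inhibition vs vehicle controls. Cells: genetically altered yeast strain, DNA repair defect.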
# [15] = NCI Yeast Anticancer Drug Screen. Data for the rad50EPP+ strain (AID 151);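 also: 0% = growth of vehicle-treated control cultures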; conditions: S. cerevisiae rad50 mutant strain, active compounds read high
# In short: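 Growth inhibition read against vehicle controls in rad50EPP+ yeast, a strain altered in DNA damage repair, after compound exposure.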
# [16] = at 5.0 µM (retest, dose inferred, filed as 0.5)
# [17] = at 50.0 µM (retest, dose inferred, filed as 5.0)
smiles,measurement,setting,value
O=C1c2ccccc2C(=O)C1C(c1ccc(F)cc1)C1C(=O)c2ccccc2C1=O,growth inhibition,[1]; at 1.2 µM,9%
same,growth inhibition,[1]; at 3.7 µM,10%
same,growth inhibition,[1]; at 11.0 µM,7%
same,growth inhibition,[1]; at 33.0 µM,18%
same,growth inhibition,[1]; at 100.0 µM,85% (active)
same,growth inhibition,[2]; at 1.2 µM,0%
same,growth inhibition,[2]; at 3.7 µM,-11%
same,growth inhibition,[2]; at 11.0 µM,-17%
same,growth inhibition,[2]; at 33.0 µM,5%
same,growth inhibition,[2]; at 100.0 µM,76% (active)
same,growth inhibition,[3]; at 1.2 µM,13%
same,growth inhibition,[3]; at 3.7 µM,5%
same,growth inhibition,[3]; [16],21%
same,growth inhibition,[3]; at 11.0 µM,7%
same,growth inhibition,[3]; at 33.0 µM,28%
same,growth inhibition,[3]; [17],46%
same,growth inhibition,[3]; at 50.0 µM,77.5% (active)
same,growth inhibition,[3]; at 100.0 µM,88% (active)
same,growth inhibition,[4]; at 1.2 µM,-13%
same,growth inhibition,[4]; at 3.7 µM,-6%
same,growth inhibition,[4]; [16],-14%
same,growth inhibition,[4]; at 11.0 µM,-14%
same,growth inhibition,[4]; at 33.0 µM,6%
same,growth inhibition,[4]; [17],81% (active)
same,growth inhibition,[4]; at 50.0 µM,75% (active)
same,growth inhibition,[4]; at 100.0 µM,83% (active)
same,growth inhibition,[5]; at 1.2 µM,-20%
same,growth inhibition,[5]; at 3.7 µM,-20%
same,growth inhibition,[5]; at 11.0 µM,-52%
same,growth inhibition,[5]; at 33.0 µM,0%
same,growth inhibition,[5]; at 100.0 µM,82% (active)
same,growth inhibition,[6]; [16],2%
same,growth inhibition,[6]; [17],41%
same,growth inhibition,[6]; at 50.0 µM,56.2%
same,growth inhibition,[7]; at 1.2 µM,6%
same,growth inhibition,[7]; at 3.7 µM,0%
same,growth inhibition,[7]; at 11.0 µM,-1%
same,growth inhibition,[7]; at 33.0 µM,34%
same,growth inhibition,[7]; at 100.0 µM,86% (active)
same,growth inhibition,[8]; [16],27%
same,growth inhibition,[8]; [17],89% (active)
same,growth inhibition,[8]; at 50.0 µM,85.8% (active)
same,growth inhibition,[9]; at 1.2 µM,-18%
same,growth inhibition,[9]; at 3.7 µM,-33%
same,growth inhibition,[9]; [16],17%
same,growth inhibition,[9]; at 11.0 µM,-34%
same,growth inhibition,[9]; at 33.0 µM,-17%
same,growth inhibition,[9]; [17],87% (active)
same,growth inhibition,[9]; at 50.0 µM,79% (active)
same,growth inhibition,[9]; at 100.0 µM,83% (active)
same,growth inhibition,[10]; at 1.2 µM,1%
same,growth inhibition,[10]; at 3.7 µM,2%
same,growth inhibition,[10]; at 11.0 µM,1%
same,growth inhibition,[10]; at 33.0 µM,22%
same,growth inhibition,[10]; at 100.0 µM,81% (active)
same,growth inhibition,[11]; at 1.2 µM,-17%
same,growth inhibition,[11]; at 3.7 µM,-15%
same,growth inhibition,[11]; at 11.0 µM,-16%
same,growth inhibition,[11]; at 33.0 µM,5%
same,growth inhibition,[11]; at 100.0 µM,82% (active)
same,growth inhibition,[12]; at 1.2 µM,11%
same,growth inhibition,[12]; at 3.7 µM,25%
same,growth inhibition,[12]; at 11.0 µM,41%
same,growth inhibition,[12]; at 33.0 µM,54%
same,growth inhibition,[12]; at 100.0 µM,89% (active)
same,growth inhibition,[13]; [16],8%
same,growth inhibition,[13]; [17],74% (active)
same,growth inhibition,[13]; at 50.0 µM,72.1% (active)
same,growth inhibition,[14]; at 1.2 µM,-2%
same,growth inhibition,[14]; at 3.7 µM,-7%
same,growth inhibition,[14]; at 11.0 µM,1%
same,growth inhibition,[14]; at 33.0 µM,26%
same,growth inhibition,[14]; at 100.0 µM,88% (active)
OCC(O)C(O)C(O)C(O)c1nc2ccccc2[nH]1 (stereo not given),growth inhibition,[3]; [16],-2% and -4%
same,growth inhibition,[3]; [17],-1% and -19%
same,growth inhibition,[3]; at 50.0 µM,4% [middle of 5 runs]
same,growth inhibition,[4]; [16],-17% and -20%
same,growth inhibition,[4]; [17],-30%
same,growth inhibition,[4]; at 50.0 µM,0.75% [middle of 5 runs]
same,growth inhibition,[6]; [16],3% and -6%
same,growth inhibition,[6]; [17],1% and -14%
same,growth inhibition,[6]; at 50.0 µM,2% [middle of 5 runs]
same,growth inhibition,[8]; [16],0% and 2%
same,growth inhibition,[8]; [17],-1% and 14%
same,growth inhibition,[9]; [16],6% and -5%
same,growth inhibition,[9]; [17],12% and -1%
same,growth inhibition,[13]; [16],-1% and -11%
same,growth inhibition,[13]; [17],5% and 1%
COc1ccc(/C=C2\S/C(=N/Nc3nc(-c4ccccc4)cs3)NC2=O)cc1OC,growth inhibition,[15]; at 1.2 µM,29%
same,growth inhibition,[15]; at 3.7 µM,63%
same,growth inhibition,[15]; at 11.0 µM,93% (active)
same,growth inhibition,[15]; at 33.0 µM,97% (active)
same,growth inhibition,[15]; at 100.0 µM,97% (active)
same,growth inhibition,[2]; at 1.2 µM,92% (active)
same,growth inhibition,[2]; at 3.7 µM,97% (active)
same,growth inhibition,[2]; at 11.0 µM,98% (active)
same,growth inhibition,[2]; at 33.0 µM,97% (active)
same,growth inhibition,[2]; at 100.0 µM,93% (active)
same,growth inhibition,[3]; at 1.2 µM,59%
same,growth inhibition,[3]; at 3.7 µM,87% (active)
same,growth inhibition,[3]; [16],-4%
same,growth inhibition,[3]; at 11.0 µM,96% (active)
same,growth inhibition,[3]; at 33.0 µM,97% (active)
same,growth inhibition,[3]; [17],93% (active)
same,growth inhibition,[3]; at 50.0 µM,95.2% (active)
same,growth inhibition,[3]; at 100.0 µM,93% (active)
same,growth inhibition,[4]; at 1.2 µM,82% (active)
same,growth inhibition,[4]; at 3.7 µM,88% (active)
same,growth inhibition,[4]; [16],-8%
same,growth inhibition,[4]; at 11.0 µM,96% (active)
same,growth inhibition,[4]; at 33.0 µM,97% (active)
same,growth inhibition,[4]; [17],87% (active)
same,growth inhibition,[4]; at 50.0 µM,95.5% (active)
same,growth inhibition,[4]; at 100.0 µM,94% (active)
same,growth inhibition,[5]; at 1.2 µM,20%
same,growth inhibition,[5]; at 3.7 µM,45%
same,growth inhibition,[5]; at 11.0 µM,84% (active)
same,growth inhibition,[5]; at 33.0 µM,93% (active)
same,growth inhibition,[5]; at 100.0 µM,92% (active)
same,growth inhibition,[7]; at 1.2 µM,44%
same,growth inhibition,[7]; at 3.7 µM,79% (active)
same,growth inhibition,[7]; at 11.0 µM,96% (active)
same,growth inhibition,[7]; at 33.0 µM,98% (active)
same,growth inhibition,[7]; at 100.0 µM,97% (active)
same,growth inhibition,[8]; [16],11%
same,growth inhibition,[8]; [17],95% (active)
same,growth inhibition,[8]; at 50.0 µM,91% (active)
same,growth inhibition,[10]; at 1.2 µM,22%
same,growth inhibition,[10]; at 3.7 µM,79% (active)
same,growth inhibition,[10]; at 11.0 µM,97% (active)
same,growth inhibition,[10]; at 33.0 µM,95% (active)
same,growth inhibition,[10]; at 100.0 µM,96% (active)
same,growth inhibition,[11]; at 1.2 µM,13%
same,growth inhibition,[11]; at 3.7 µM,75% (active)
same,growth inhibition,[11]; at 11.0 µM,96% (active)
same,growth inhibition,[11]; at 33.0 µM,94% (active)
same,growth inhibition,[11]; at 100.0 µM,88% (active)
same,growth inhibition,[12]; at 1.2 µM,32%
same,growth inhibition,[12]; at 3.7 µM,73% (active)
same,growth inhibition,[12]; at 11.0 µM,88% (active)
same,growth inhibition,[12]; at 33.0 µM,95% (active)
same,growth inhibition,[12]; at 100.0 µM,92% (active)
same,growth inhibition,[13]; [16],12%
same,growth inhibition,[13]; [17],97% (active)
same,growth inhibition,[13]; at 50.0 µM,98.5% (active)
same,growth inhibition,[14]; at 1.2 µM,35%
same,growth inhibition,[14]; at 3.7 µM,83% (active)
same,growth inhibition,[14]; at 11.0 µM,97% (active)
same,growth inhibition,[14]; at 33.0 µM,96% (active)
same,growth inhibition,[14]; at 100.0 µM,90% (active)
